Measured values reported in the supplement of paper PMC8728848.
Only a selection was taken, and the strongest signals are over-represented in it overall.

Tests used:
Assay in all cases: glycan array binding signal (z-score within array); higher = stronger binding
Details in all cases: glycan notation: IUPAC condensed, linker removed
[1] = target: Gal6P(b1-4)GlcNAc
Procedure, shortened: (§1)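 Glycan array data were curated from 3228 arrays in the Consortium for Functional Glycomics database and kept only where the protein sequence was available. Glycan names were converted to IUPAC-condensed notation, and columns mapping to the same glycan were averaged. The binding signal is a within-array Z-score, averaged across arrays of the same protein sequence at different concentrations or buffers and across linkers. Negative Z-scores can be read as non-binding.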

[2] = target: GlcA3S(b1-3)Gal(b1-4)GlcNAc(b1-2)Man
Procedure, shortened: as §1

[3] = target: GlcNAc(a1-4)Gal(b1-4)GlcNAc(b1-3)Gal(b1-4)[Fuc(a1-3)]GlcNAc(b1-3)Gal(b1-4)[Fuc(a1-3)]GlcNAc
Procedure, shortened: as §1

[4] = target: GlcNAc(b1-3)Gal(b1-4)GlcNAc(b1-2)[GlcNAc(b1-3)Gal(b1-4)GlcNAc(b1-6)]Man(a1-6)[GlcNAc(b1-3)Gal(b1-4)GlcNAc(b1-2)Man(a1-3)]Man(b1-4)GlcNAc(b1-4)GlcNAc
Procedure, shortened: as §1

[5] = target: GlcNAc(b1-3)Gal(b1-4)GlcNAc(b1-3)Gal(b1-4)GlcNAc
Procedure, shortened: as §1

[6] = target: GlcNAc(b1-3)Gal(b1-4)GlcNAc(b1-3)Gal(b1-4)GlcNAc(b1-2)Man(a1-3)[GlcNAc(b1-3)Gal(b1-4)GlcNAc(b1-3)Gal(b1-4)GlcNAc(b1-2)Man(a1-6)]Man(b1-4)GlcNAc(b1-4)GlcNAc
Procedure, shortened: as §1

[7] = target: GlcNAc(b1-3)Gal(b1-4)GlcNAc(b1-3)Gal(b1-4)GlcNAc(b1-3)Gal(b1-4)GlcNAc(b1-2)Man(a1-3)[GlcNAc(b1-3)Gal(b1-4)GlcNAc(b1-3)Gal(b1-4)GlcNAc(b1-3)Gal(b1-4)GlcNAc(b1-2)Man(a1-6)]Man(b1-4)GlcNAc(b1-4)[Fuc(a1-6)]GlcNAc
Procedure, shortened: as §1

[8] = target: GlcNAc(b1-3)Gal(b1-4)GlcNAc(b1-3)Gal(b1-4)GlcNAc(b1-3)Gal(b1-4)GlcNAc(b1-2)[GlcNAc(b1-3)Gal(b1-4)GlcNAc(b1-3)Gal(b1-4)GlcNAc(b1-3)Gal(b1-4)GlcNAc(b1-6)]Man(a1-6)[GlcNAc(b1-3)Gal(b1-4)GlcNAc(b1-3)Gal(b1-4)GlcNAc(b1-3)Gal(b1-4)GlcNAc(b1-2)Man(a1-3)]Man(b1-4)GlcNAc(b1-4)[Fuc(a1-6)]GlcNAc
Procedure, shortened: as §1

[9] = target: GlcNAc(b1-3)Gal(b1-4)GlcNAc(b1-3)Gal(b1-4)GlcNAc(b1-3)Gal(b1-4)GlcNAc(b1-3)Gal(b1-4)GlcNAc(b1-2)[GlcNAc(b1-3)Gal(b1-4)GlcNAc(b1-3)Gal(b1-4)GlcNAc(b1-3)Gal(b1-4)GlcNAc(b1-3)Gal(b1-4)GlcNAc(b1-6)]Man(a1-6)[GlcNAc(b1-3)Gal(b1-4)GlcNAc(b1-3)Gal(b1-4)GlcNAc(b1-3)Gal(b1-4)GlcNAc(b1-3)Gal(b1-4)GlcNAc(b1-2)Man(a1-3)]Man(b1-4)GlcNAc(b1-4)[Fuc(a1-6)]GlcNAc
Procedure, shortened: as §1

[10] = target: GlcNAc(b1-3)Gal(b1-4)GlcNAc(b1-3)Gal(b1-4)GlcNAc(b1-3)GalNAc
Procedure, shortened: as §1

[11] = target: GlcNAc(b1-4)GlcNAc(b1-4)GlcNAc(b1-4)GlcNAc(b1-4)GlcNAc(b1-4)GlcNAc
Procedure, shortened: as §1

[12] = target: Man(a1-2)Man(a1-2)Man(a1-6)[Man(a1-3)]Man
Procedure, shortened: as §1

[13] = target: Man(a1-2)Man(a1-3)[Man(a1-2)Man(a1-6)]Man(a1-6)[Man(a1-2)Man(a1-2)Man(a1-3)]Man
Procedure, shortened: as §1

[14] = target: Neu5Ac(a2-3)Gal(b1-3)GalNAc(b1-4)[Neu5Ac(a2-3)]Gal(b1-4)Glc
Procedure, shortened: as §1

[15] = target: Neu5Ac(a2-3)Gal(b1-3)GalNAc(b1-4)[Neu5Ac(a2-8)Neu5Ac(a2-3)]Gal(b1-4)Glc
Procedure, shortened: as §1

[16] = target: Neu5Ac(a2-3)Gal(b1-3)GlcNAc(b1-2)Man
Procedure, shortened: as §1

[17] = target: Neu5Ac(a2-3)Gal(b1-3)[Neu5Ac(a2-6)]GalNAc
Procedure, shortened: as §1

[18] = target: Neu5Ac(a2-3)Gal(b1-4)GlcNAc(b1-2)[Neu5Ac(a2-3)Gal(b1-4)GlcNAc(b1-6)]Man(a1-6)[Neu5Ac(a2-3)Gal(b1-4)GlcNAc(b1-2)Man(a1-3)][GlcNAc(b1-4)]Man(b1-4)GlcNAc(b1-4)GlcNAc
Procedure, shortened: as §1

[19] = target: Neu5Ac(a2-3)Gal(b1-4)GlcNAc(b1-3)Gal(b1-4)GlcNAc(b1-3)Gal(b1-4)GlcNAc(b1-2)Man(a1-3)[Neu5Ac(a2-3)Gal(b1-4)GlcNAc(b1-3)Gal(b1-4)GlcNAc(b1-3)Gal(b1-4)GlcNAc(b1-2)Man(a1-6)]GalNAc
Procedure, shortened: as §1

[20] = target: Neu5Ac(a2-6)Gal(b1-4)GlcNAc(b1-3)Gal(b1-4)GlcNAc(b1-3)Gal(b1-4)GlcNAc(b1-2)Man(a1-3)[Neu5Ac(a2-6)Gal(b1-4)GlcNAc(b1-3)Gal(b1-4)GlcNAc(b1-3)Gal(b1-4)GlcNAc(b1-2)Man(a1-6)]GalNAc
Procedure, shortened: as §1

[21] = target: Neu5Ac(a2-6)GlcNAc(b1-4)GlcNAc
Procedure, shortened: as §1

[22] = target: Neu5Ac(a2-8)Neu5Ac(a2-3)[GalNAc(b1-4)]Gal(b1-4)Glc
Procedure, shortened: as §1

[23] = target: Neu5Ac(a2-8)Neu5Ac(a2-8)Neu5Ac(a2-3)[Gal(b1-3)GalNAc(b1-4)]Gal(b1-4)Glc
Procedure, shortened: as §1

[24] = target: Neu5Gc(a2-3)Gal(b1-4)Glc
Procedure, shortened: as §1

[25] = target: Neu5Gc(a2-8)Neu5Gc(a2-3)Gal(b1-4)GlcNAc(b1-3)Gal(b1-4)GlcNAc
Procedure, shortened: as §1

B1: MPA (Maclura pomifera), P18674 (protein)
chain: GVTFDDGAYTGIREINFEYNSETAIGGLRVTYDLNGMPFVAEDHKSFITGFKPVKISLEFPSEYIVEVSGYVGKVEGYTVIRSLTFKTNKQTYGPYGVTNGTPFSLPIENGLIVGFKGSIGYWLDYFSIYLSL
glycan array binding signal (z-score) [1]: -0.561 | glycan array binding signal (z-score) [2]: -0.571 | glycan array binding signal (z-score) [3]: -0.148 | glycan array binding signal (z-score) [4]: 5.1 | glycan array binding signal (z-score) [5]: -0.233 | glycan array binding signal (z-score) [6]: 3.5 | glycan array binding signal (z-score) [7]: 5.73 | glycan array binding signal (z-score) [8]: 4.46 | glycan array binding signal (z-score) [9]: 0.56 | glycan array binding signal (z-score) [10]: -0.343 | glycan array binding signal (z-score) [11]: -0.082 | glycan array binding signal (z-score) [12]: -0.161 | glycan array binding signal (z-score) [13]: -0.215 | glycan array binding signal (z-score) [14]: -0.301 | glycan array binding signal (z-score) [15]: -0.179 | glycan array binding signal (z-score) [16]: 1.21 | glycan array binding signal (z-score) [17]: 0.304 | glycan array binding signal (z-score) [18]: -0.334 | glycan array binding signal (z-score) [19]: 3.56 | glycan array binding signal (z-score) [20]: 6.71 | glycan array binding signal (z-score) [21]: -0.39 | glycan array binding signal (z-score) [22]: -0.273 | glycan array binding signal (z-score) [23]: -0.044 | glycan array binding signal (z-score) [24]: -0.156 | glycan array binding signal (z-score) [25]: -0.219
